From PMC7862700, “An all-to-all approach to the identification of sequence-specific readers for epigenetic DNA modifications on cytosine” come the findings set out here.

Holding throughout (assay): DAPPL (digital affinity profiling via proximity ligation, sequencing); 10 mM Tris-HCl pH 7.5, 50 mM NaCl, 1 mM DTT, 4% glycerol, room temperature, 30 min; GST-TFs on glutathione beads, 16-mer random dsDNA library, 0.1% formaldehyde crosslink after washing; high values mean tight binding
What all share (conditions): protein: recombinant; tags: N-terminal GST; dsDNA, one strand shown

Experiment [1] has as its target T1, FLI1 (Homo sapiens, UniProt Q01543 1-452).
T1 sequence: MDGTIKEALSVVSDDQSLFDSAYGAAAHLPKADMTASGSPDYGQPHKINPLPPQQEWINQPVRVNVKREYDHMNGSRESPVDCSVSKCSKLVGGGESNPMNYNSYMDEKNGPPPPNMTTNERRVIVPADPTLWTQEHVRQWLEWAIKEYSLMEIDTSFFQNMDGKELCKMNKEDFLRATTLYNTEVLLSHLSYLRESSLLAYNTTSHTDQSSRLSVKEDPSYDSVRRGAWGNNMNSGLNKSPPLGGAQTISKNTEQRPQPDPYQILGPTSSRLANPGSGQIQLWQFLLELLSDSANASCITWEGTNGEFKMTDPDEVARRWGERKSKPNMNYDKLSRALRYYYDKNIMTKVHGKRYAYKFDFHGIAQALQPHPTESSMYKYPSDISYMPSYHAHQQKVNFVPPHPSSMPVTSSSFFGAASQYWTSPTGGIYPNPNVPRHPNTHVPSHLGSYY
In short, it runs like this: (§1)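 GST fusions of human transcription factors were expressed in yeast and captured with glutathione beads. Once given DNA barcodes and pooled alongside a tag-only sample, they were incubated for 30 min at room temperature with 200 nmole of a random double-stranded 16-mer DNA library in Tris/NaCl/DTT/glycerol buffer, then washed, crosslinked (0.1% formaldehyde), proximity-ligated, PCR-amplified and sequenced on an Illumina NextSeq500. The binding signal of each hexamer is its read frequency for a factor divided by its frequency for the tag-only sample.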

The target in experiment [2] is T2, ELK1 (Homo sapiens, UniProt P19419 1-428).
T2 sequence: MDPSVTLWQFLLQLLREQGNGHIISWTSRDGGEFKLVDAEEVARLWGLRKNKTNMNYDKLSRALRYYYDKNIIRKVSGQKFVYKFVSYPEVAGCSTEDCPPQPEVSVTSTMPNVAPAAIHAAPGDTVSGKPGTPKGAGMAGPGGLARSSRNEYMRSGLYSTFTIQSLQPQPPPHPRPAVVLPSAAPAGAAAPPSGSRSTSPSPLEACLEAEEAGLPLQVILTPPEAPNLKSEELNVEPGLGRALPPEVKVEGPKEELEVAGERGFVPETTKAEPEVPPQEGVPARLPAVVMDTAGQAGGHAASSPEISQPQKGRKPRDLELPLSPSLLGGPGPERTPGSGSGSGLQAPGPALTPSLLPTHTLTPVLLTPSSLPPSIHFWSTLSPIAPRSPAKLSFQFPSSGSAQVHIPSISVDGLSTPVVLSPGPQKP
The method in brief:
as §1

For experiment [3], the target named is T3, GABPA (Homo sapiens, UniProt Q06546 1-454).
T3 sequence: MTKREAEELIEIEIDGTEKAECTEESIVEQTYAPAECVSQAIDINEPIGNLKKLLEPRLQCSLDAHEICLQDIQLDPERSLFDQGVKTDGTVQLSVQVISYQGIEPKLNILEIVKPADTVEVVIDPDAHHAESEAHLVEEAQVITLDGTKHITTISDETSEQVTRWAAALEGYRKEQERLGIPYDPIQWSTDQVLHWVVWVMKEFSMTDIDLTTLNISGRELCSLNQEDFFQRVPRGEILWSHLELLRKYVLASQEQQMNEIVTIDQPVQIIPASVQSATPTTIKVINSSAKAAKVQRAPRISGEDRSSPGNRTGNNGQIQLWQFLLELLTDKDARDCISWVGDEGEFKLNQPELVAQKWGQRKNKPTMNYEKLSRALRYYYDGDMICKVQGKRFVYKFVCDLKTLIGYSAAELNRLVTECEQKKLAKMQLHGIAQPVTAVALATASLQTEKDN
In short, it runs like this: as §1

In experiment [4] the target is T4, ERG (Homo sapiens, UniProt P11308 1-479).
T4 sequence: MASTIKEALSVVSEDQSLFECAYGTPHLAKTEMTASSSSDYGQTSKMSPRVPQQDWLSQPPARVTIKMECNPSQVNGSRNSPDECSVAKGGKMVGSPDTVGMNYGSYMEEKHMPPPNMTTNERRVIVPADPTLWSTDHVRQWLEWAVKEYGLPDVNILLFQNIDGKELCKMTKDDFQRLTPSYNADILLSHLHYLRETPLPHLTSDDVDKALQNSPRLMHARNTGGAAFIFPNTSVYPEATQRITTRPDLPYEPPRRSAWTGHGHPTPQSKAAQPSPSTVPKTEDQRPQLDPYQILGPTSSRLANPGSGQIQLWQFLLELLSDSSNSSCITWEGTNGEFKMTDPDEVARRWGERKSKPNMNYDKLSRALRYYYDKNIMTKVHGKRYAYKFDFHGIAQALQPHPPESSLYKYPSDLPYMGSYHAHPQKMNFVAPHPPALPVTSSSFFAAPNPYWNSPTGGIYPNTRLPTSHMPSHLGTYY
The method in brief:
as §1

Experiment [5] has as its target ELF1 (Homo sapiens, UniProt P32519 1-619). The method in brief: as §1
For experiment [6], the target named is SPIB (Homo sapiens, UniProt Q01892 1-262). The method in brief: as §1
Experiment [7] concerns the target T5, ELK3 (Homo sapiens, UniProt P41970 1-407).
T5 sequence: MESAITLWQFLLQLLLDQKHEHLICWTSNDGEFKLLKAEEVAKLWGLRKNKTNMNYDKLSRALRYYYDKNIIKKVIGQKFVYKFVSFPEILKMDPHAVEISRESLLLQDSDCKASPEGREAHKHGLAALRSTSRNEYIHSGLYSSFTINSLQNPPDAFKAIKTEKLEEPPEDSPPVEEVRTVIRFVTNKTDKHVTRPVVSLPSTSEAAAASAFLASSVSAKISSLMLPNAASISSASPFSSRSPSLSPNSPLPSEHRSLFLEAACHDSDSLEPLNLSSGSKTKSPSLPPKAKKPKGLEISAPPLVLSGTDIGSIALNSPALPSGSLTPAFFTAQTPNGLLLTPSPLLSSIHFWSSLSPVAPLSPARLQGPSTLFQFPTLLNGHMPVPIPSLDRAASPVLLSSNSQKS
In short, it runs like this: as §1

For experiment [8], the target named is T6, FEV (Homo sapiens, UniProt Q99581 1-238).
T6 sequence: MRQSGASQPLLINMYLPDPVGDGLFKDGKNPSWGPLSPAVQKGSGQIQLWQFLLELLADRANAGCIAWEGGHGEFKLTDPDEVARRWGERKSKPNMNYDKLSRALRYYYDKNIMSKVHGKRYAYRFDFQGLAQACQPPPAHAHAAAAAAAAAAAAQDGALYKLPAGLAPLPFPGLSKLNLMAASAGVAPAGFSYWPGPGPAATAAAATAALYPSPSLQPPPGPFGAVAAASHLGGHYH
In short, it runs like this:
as §1

Experiment [9] deals with ETV5 (Homo sapiens, UniProt P41161 1-510). The method in brief:
as §1

Experiment [10] has as its target T7, SPIC (Homo sapiens, UniProt Q8N5J4 1-248).
T7 sequence: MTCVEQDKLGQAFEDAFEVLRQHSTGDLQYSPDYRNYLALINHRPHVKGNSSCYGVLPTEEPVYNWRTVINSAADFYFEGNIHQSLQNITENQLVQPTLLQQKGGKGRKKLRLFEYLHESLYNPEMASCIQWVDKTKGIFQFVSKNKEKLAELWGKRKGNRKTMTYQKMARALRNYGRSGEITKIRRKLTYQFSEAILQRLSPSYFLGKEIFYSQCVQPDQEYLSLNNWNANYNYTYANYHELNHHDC
In short, it runs like this: as §1

The target in experiment [11] is ELF4 (Homo sapiens, UniProt Q99607 1-663). In short, it runs like this:
as §1

Experiment [12] has as its target T8, ELK4 (Homo sapiens, UniProt P28324-2 1-405).
T8 sequence: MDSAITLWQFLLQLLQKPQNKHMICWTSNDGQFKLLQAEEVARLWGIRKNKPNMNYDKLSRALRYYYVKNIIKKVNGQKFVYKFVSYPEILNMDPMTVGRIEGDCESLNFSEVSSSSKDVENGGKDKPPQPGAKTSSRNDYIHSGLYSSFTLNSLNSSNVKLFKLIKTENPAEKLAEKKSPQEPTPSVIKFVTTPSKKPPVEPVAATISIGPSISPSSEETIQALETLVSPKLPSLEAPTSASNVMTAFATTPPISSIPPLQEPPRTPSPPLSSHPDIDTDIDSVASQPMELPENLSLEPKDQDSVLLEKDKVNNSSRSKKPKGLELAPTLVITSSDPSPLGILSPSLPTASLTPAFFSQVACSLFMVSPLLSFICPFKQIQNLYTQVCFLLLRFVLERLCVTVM
In short, it runs like this: as §1

Experiment [13] addresses T9, ETV2 (Homo sapiens, UniProt O00321 1-342).
T9 sequence: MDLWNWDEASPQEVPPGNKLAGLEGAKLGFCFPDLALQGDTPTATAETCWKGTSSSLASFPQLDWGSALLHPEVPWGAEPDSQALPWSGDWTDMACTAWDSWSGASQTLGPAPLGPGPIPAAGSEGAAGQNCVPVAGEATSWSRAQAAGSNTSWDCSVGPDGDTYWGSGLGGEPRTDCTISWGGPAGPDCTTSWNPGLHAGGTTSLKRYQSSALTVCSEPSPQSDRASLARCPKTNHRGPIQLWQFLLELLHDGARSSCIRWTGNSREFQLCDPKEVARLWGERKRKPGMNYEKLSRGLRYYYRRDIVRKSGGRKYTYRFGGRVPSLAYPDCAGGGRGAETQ
The method in brief: as §1

In experiment [14] the target is T10, ELF3 (Homo sapiens, UniProt P78545 1-371).
T10 sequence: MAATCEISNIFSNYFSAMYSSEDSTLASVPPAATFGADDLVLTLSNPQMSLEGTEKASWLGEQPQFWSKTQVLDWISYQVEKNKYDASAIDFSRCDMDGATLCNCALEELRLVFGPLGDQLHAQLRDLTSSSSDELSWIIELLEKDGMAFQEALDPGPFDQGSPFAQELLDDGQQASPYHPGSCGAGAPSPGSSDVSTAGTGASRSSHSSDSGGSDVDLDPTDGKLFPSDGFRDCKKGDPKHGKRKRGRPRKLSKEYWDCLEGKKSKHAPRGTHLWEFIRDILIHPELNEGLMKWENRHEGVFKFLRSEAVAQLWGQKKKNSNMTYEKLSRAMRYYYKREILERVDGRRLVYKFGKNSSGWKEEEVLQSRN
The method in brief: as §1

Experiment [15] addresses T11, EHF (Homo sapiens, UniProt Q9NZC4 1-300).
T11 sequence: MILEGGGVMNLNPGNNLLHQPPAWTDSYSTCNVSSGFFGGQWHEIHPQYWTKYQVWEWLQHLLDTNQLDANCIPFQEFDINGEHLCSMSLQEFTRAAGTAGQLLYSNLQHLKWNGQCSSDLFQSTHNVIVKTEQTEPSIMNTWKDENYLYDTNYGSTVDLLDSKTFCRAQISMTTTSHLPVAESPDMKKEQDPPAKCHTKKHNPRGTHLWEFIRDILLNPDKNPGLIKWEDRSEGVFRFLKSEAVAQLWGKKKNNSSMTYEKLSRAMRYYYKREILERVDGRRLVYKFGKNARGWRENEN
The method in brief: as §1

Experiment [16] concerns the target SPI1 (Homo sapiens, UniProt P17947 1-270). In short, it runs like this:
as §1

In experiment [17] the target is ETV1 (Homo sapiens, UniProt P50549 1-477). The method in brief:
as §1

Sequence of ELF1 (P32519 whole entry): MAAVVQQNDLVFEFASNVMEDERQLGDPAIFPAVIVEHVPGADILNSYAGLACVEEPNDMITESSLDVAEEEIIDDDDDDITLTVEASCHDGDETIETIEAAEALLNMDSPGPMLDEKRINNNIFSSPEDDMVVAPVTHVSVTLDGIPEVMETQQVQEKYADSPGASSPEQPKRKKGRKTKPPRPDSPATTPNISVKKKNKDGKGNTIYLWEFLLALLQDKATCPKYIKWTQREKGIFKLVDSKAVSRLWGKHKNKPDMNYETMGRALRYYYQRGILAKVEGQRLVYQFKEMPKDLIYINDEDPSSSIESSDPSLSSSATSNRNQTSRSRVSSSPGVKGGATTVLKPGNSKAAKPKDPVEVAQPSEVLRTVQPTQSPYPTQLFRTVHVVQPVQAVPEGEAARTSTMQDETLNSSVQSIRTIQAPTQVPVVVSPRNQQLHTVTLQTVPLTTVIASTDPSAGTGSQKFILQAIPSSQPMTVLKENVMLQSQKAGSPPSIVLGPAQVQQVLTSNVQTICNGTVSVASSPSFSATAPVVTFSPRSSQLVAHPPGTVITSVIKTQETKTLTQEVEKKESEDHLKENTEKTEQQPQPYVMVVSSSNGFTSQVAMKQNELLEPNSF
Sequence of SPIB (Q01892 whole entry): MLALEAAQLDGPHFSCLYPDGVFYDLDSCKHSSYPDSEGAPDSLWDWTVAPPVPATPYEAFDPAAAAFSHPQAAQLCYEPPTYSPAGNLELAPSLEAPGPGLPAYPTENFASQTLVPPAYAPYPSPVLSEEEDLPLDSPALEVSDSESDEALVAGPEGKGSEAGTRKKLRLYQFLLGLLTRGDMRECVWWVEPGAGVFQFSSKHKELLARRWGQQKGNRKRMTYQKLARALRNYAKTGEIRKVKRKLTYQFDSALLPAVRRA
Sequence of ELF4 (Q99607 whole entry): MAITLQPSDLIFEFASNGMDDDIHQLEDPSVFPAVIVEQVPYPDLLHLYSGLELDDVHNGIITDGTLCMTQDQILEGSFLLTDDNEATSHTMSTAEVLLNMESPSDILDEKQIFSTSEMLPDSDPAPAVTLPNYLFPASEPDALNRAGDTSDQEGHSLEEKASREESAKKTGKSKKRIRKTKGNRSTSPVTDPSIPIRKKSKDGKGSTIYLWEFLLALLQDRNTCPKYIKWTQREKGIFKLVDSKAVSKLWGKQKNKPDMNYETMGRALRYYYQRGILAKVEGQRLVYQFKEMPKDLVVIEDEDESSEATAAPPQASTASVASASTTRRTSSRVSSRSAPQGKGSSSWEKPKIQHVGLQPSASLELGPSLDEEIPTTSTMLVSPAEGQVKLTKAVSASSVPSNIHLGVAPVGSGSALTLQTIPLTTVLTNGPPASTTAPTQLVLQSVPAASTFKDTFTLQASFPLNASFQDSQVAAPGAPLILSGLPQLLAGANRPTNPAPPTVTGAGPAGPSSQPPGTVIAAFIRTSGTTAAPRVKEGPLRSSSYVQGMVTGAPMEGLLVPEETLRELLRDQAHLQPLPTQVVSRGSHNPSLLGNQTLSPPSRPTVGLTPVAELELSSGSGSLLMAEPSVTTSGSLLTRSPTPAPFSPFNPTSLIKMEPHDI
Sequence of ETV5 (P41161 whole entry): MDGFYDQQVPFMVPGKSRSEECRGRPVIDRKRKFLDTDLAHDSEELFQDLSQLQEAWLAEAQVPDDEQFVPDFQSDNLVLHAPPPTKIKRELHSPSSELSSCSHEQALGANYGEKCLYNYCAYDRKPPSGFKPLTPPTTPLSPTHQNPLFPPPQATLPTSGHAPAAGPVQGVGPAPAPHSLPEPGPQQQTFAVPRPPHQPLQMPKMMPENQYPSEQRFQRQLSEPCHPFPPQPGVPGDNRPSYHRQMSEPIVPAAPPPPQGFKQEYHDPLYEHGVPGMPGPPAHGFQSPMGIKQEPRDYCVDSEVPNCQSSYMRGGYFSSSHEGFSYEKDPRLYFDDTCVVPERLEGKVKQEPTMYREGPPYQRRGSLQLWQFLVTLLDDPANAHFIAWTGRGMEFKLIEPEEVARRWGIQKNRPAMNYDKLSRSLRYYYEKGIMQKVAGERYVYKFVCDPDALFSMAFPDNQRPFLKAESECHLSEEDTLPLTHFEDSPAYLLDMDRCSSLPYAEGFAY
Sequence of ETV1 (P50549 whole entry): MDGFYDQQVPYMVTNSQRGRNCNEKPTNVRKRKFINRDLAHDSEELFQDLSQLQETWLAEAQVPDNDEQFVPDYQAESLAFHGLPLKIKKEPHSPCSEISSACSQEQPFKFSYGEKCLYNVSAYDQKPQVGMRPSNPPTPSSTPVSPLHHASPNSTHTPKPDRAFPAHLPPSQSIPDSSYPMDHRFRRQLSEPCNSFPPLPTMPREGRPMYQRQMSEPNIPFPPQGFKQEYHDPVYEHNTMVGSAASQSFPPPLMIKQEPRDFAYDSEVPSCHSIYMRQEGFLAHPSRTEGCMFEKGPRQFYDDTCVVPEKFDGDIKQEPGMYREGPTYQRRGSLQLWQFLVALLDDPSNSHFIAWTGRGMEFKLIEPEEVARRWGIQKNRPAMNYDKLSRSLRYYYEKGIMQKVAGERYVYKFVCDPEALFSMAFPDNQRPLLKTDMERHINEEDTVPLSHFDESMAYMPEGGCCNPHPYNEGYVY

Take CTCAGG: the binding signal in experiment [1] is 1.08 fold enrichment (6-mer frequency, TF over GST control); in [2] it was 1.13 fold enrichment (6-mer frequency, TF over GST control); in experiment [3] it was 1.02 fold enrichment (6-mer frequency, TF over GST control); in experiment [4], 1.1 fold enrichment (6-mer frequency, TF over GST control); in experiment [5], 1.08 fold enrichment (6-mer frequency, TF over GST control); in [6], 1.11 fold enrichment (6-mer frequency, TF over GST control). In addition, the binding signal in experiment [7] is 1.07 fold enrichment (6-mer frequency, TF over GST control); in experiment [8], 1.09 fold enrichment (6-mer frequency, TF over GST control); in experiment [9], 1.06 fold enrichment (6-mer frequency, TF over GST control); in experiment [10], 1.06 fold enrichment (6-mer frequency, TF over GST control); in experiment [11], 1.07 fold enrichment (6-mer frequency, TF over GST control); in experiment [12] it was 1.05 fold enrichment (6-mer frequency, TF over GST control). For the same sequence, the binding signal was 1.12 fold enrichment (6-mer frequency, TF over GST control) in experiment [13] and 1.15 fold enrichment (6-mer frequency, TF over GST control) in experiment [14].
GTAGCA: the binding signal in experiment [1] is 1.03 fold enrichment (6-mer frequency, TF over GST control); in experiment [2], 1.1 fold enrichment (6-mer frequency, TF over GST control); in experiment [3] it was 1.15 fold enrichment (6-mer frequency, TF over GST control); in experiment [5], 1.16 fold enrichment (6-mer frequency, TF over GST control); in [15], 1.1 fold enrichment (6-mer frequency, TF over GST control); in [16], 1.08 fold enrichment (6-mer frequency, TF over GST control). Moreover, the binding signal is 1.03 fold enrichment (6-mer frequency, TF over GST control) in experiment [6]; 1.11 fold enrichment (6-mer frequency, TF over GST control) in experiment [7]; 1.07 fold enrichment (6-mer frequency, TF over GST control) in experiment [8]; 1.13 fold enrichment (6-mer frequency, TF over GST control) in [9]; 1.16 fold enrichment (6-mer frequency, TF over GST control) in experiment [10]; 1.07 fold enrichment (6-mer frequency, TF over GST control) in experiment [11]. Also, the binding signal in [12] was 1.06 fold enrichment (6-mer frequency, TF over GST control); in [13] it was 1.11 fold enrichment (6-mer frequency, TF over GST control); in [14], 1.01 fold enrichment (6-mer frequency, TF over GST control); in experiment [17] it was 1.11 fold enrichment (6-mer frequency, TF over GST control).
